Measured values: PMC7862700, “An all-to-all approach to the identification of sequence-specific readers for epigenetic DNA modifications on cytosine”

What was measured:
Assay in all cases: DAPPL (digital affinity profiling via proximity ligation, sequencing); 10 mM Tris-HCl pH 7.5, 50 mM NaCl, 1 mM DTT, 4% glycerol, room temperature, 30 min; GST-TFs on glutathione beads, 16-mer random dsDNA library, 0.1% formaldehyde crosslink after washing; high values mean tight binding
[1] = target: T1, FEV (Homo sapiens, UniProt Q99581 1-238); settings: protein: recombinant; tags: N-terminal GST; dsDNA, one strand shown
T1 sequence: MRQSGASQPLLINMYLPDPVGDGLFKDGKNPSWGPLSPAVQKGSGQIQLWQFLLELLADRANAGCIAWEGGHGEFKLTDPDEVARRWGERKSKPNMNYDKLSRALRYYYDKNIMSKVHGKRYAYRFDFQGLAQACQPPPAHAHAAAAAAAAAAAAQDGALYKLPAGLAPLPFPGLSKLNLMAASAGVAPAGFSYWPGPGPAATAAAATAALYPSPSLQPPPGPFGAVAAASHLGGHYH
Summary of the method: (§1)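 The binding signal reported is, for every hexamer, its read frequency for a factor over its read frequency for the tag-only sample. Reads came from pools of yeast-expressed, GST-fused human transcription factors on glutathione beads, barcoded with DNA and mixed with that sample, which were incubated with 200 nmole of a random double-stranded 16-mer DNA library in Tris/NaCl/DTT/glycerol buffer at room temperature for 30 min. After washing, the pools were crosslinked with 0.1% formaldehyde, proximity-ligated with BsaI/T4 ligase for 1 h at 37 °C, PCR-amplified and sequenced on an Illumina NextSeq500.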

[2] = target: ETV5 (Homo sapiens, UniProt P41161 1-510); settings: protein: recombinant; tags: N-terminal GST; dsDNA, one strand shown
Sequence of ETV5 (P41161 whole entry): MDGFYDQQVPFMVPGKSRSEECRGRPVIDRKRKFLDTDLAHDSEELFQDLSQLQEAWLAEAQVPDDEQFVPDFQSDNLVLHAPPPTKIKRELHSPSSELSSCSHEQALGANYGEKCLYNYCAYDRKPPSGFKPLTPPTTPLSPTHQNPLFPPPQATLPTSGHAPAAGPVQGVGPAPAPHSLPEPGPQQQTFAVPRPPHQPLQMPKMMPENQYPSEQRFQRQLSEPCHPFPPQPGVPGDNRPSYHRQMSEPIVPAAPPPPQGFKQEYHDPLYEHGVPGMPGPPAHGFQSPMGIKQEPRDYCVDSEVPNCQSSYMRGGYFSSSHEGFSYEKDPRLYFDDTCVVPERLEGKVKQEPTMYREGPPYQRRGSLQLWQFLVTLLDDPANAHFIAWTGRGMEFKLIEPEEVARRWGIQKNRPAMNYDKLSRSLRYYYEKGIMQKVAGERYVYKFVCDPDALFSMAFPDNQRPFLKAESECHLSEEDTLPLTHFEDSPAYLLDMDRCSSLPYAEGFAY
Summary of the method: as §1

[3] = target: HSF1 (Homo sapiens, UniProt Q00613 1-529); settings: protein: recombinant; tags: N-terminal GST; chain copies: 3; dsDNA, one strand shown
Sequence of HSF1 (Q00613 whole entry): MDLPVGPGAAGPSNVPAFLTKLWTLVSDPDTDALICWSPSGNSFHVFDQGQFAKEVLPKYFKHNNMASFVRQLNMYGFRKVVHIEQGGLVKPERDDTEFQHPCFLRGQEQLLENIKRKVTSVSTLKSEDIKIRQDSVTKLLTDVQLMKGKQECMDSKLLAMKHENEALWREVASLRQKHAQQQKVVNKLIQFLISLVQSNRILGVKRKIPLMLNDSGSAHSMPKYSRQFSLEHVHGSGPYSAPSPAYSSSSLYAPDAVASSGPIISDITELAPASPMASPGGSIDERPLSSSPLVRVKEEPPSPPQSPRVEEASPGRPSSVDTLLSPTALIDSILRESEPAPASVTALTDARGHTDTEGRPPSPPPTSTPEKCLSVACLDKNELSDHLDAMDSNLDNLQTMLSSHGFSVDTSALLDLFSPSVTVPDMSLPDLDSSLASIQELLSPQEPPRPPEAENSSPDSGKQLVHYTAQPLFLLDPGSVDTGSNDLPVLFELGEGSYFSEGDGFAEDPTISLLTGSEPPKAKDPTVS
Summary of the method: as §1

[4] = target: T2, SPIC (Homo sapiens, UniProt Q8N5J4 1-248); settings: protein: recombinant; tags: N-terminal GST; dsDNA, one strand shown
T2 sequence: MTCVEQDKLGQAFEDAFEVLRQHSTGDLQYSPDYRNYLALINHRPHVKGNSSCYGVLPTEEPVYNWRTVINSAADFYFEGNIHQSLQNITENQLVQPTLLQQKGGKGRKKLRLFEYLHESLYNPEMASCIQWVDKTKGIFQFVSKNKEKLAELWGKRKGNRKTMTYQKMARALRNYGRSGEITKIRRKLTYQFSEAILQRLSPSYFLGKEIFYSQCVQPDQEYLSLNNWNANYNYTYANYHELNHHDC
Summary of the method: as §1

[5] = target: ELF4 (Homo sapiens, UniProt Q99607 1-663); settings: protein: recombinant; tags: N-terminal GST; dsDNA, one strand shown
Sequence of ELF4 (Q99607 whole entry): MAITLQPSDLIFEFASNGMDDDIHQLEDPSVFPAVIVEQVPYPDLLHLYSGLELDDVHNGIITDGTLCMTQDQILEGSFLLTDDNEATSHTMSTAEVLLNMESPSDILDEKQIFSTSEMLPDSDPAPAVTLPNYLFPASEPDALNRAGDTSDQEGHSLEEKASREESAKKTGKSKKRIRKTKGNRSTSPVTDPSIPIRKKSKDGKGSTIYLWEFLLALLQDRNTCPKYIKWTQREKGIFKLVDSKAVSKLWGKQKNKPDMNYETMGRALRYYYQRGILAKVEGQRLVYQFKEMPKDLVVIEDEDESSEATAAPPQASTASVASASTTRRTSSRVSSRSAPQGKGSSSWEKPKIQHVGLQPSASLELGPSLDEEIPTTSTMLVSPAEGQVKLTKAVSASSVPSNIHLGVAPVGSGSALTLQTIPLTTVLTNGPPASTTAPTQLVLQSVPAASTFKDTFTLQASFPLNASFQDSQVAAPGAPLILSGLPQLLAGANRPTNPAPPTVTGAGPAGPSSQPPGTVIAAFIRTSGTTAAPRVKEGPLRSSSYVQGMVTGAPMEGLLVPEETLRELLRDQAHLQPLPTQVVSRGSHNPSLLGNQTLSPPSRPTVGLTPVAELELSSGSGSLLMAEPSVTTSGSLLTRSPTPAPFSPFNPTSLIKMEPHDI
Summary of the method: as §1

[6] = target: T3, ELK4 (Homo sapiens, UniProt P28324-2 1-405); settings: protein: recombinant; tags: N-terminal GST; dsDNA, one strand shown
T3 sequence: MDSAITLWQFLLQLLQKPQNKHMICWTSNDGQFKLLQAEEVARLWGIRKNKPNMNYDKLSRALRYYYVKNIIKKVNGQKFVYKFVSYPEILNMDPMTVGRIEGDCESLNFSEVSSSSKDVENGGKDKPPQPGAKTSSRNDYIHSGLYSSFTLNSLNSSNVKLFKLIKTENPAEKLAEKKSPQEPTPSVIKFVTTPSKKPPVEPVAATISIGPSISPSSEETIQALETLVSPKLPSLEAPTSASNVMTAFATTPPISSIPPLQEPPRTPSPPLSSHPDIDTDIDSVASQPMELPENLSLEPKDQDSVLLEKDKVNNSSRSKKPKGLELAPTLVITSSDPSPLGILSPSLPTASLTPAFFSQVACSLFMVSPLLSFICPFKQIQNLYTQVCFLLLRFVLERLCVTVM
Summary of the method: as §1

[7] = target: T4, ETV2 (Homo sapiens, UniProt O00321 1-342); settings: protein: recombinant; tags: N-terminal GST; dsDNA, one strand shown
T4 sequence: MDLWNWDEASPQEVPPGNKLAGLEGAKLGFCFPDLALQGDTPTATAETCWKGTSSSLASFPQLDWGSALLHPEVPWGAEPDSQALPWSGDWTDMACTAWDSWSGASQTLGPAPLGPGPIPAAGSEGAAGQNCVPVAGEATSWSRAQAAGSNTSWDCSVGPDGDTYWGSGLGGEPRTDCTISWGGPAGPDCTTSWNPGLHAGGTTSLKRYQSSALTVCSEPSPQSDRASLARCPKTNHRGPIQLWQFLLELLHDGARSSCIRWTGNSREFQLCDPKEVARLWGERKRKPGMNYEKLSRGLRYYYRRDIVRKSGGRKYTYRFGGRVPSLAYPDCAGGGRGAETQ
Summary of the method: as §1

[8] = target: T5, ELF3 (Homo sapiens, UniProt P78545 1-371); settings: protein: recombinant; tags: N-terminal GST; dsDNA, one strand shown
T5 sequence: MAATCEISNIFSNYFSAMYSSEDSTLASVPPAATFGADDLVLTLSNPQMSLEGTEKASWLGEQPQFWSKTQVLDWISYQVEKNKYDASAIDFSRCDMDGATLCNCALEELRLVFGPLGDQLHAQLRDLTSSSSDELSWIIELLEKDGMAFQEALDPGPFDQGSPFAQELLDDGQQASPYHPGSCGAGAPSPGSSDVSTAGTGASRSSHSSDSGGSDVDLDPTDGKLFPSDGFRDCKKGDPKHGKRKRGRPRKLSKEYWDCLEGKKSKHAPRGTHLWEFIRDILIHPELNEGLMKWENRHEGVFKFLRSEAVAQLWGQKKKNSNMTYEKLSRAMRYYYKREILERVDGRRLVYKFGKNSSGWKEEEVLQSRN
Summary of the method: as §1

[9] = target: CRX (Homo sapiens, UniProt O43186 1-299); settings: protein: recombinant; tags: N-terminal GST; dsDNA, one strand shown
Sequence of CRX (O43186 whole entry): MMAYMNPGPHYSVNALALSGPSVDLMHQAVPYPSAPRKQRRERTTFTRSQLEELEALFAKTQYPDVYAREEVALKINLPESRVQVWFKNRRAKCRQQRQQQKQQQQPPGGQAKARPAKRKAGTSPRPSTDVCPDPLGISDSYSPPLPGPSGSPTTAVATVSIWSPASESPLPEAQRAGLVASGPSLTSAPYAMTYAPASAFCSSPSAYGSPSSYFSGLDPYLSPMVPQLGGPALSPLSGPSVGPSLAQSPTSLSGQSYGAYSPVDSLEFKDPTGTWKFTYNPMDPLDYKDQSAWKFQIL
Summary of the method: as §1

[10] = target: ETV1 (Homo sapiens, UniProt P50549 1-477); settings: protein: recombinant; tags: N-terminal GST; dsDNA, one strand shown
Sequence of ETV1 (P50549 whole entry): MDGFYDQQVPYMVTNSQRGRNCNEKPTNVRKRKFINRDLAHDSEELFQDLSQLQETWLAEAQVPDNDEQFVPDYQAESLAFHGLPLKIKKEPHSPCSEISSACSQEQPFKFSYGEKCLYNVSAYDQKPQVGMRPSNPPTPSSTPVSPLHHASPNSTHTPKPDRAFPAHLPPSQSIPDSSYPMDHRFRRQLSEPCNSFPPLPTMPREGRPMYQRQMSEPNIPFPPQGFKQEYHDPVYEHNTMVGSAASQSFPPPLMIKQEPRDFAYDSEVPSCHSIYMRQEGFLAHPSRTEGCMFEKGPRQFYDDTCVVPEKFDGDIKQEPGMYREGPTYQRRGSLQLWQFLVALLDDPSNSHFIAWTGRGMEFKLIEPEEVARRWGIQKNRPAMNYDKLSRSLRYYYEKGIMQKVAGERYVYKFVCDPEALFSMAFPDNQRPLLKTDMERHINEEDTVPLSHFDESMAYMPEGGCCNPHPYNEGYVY
Summary of the method: as §1

[11] = target: T6, ERF (Homo sapiens, UniProt P50548 1-548); settings: protein: recombinant; tags: N-terminal GST; dsDNA, one strand shown
T6 sequence: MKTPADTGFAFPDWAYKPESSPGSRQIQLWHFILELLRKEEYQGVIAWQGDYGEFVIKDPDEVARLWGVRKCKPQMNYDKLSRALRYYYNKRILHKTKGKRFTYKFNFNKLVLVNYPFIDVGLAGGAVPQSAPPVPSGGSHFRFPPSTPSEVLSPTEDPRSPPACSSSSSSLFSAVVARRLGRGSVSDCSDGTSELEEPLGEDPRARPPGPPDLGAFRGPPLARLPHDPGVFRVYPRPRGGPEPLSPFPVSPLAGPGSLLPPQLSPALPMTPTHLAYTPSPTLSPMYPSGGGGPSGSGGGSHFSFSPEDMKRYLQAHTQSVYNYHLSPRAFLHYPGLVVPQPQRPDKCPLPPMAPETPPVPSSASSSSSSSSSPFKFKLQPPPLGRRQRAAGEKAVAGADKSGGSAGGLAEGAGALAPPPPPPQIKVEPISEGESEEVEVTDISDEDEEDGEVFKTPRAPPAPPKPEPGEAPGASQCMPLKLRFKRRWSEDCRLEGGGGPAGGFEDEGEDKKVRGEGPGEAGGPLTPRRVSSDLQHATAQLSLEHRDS
Summary of the method: as §1

[12] = target: T7, ETV3L (Homo sapiens, UniProt Q6ZN32 1-361); settings: protein: recombinant; tags: N-terminal GST; dsDNA, one strand shown
T7 sequence: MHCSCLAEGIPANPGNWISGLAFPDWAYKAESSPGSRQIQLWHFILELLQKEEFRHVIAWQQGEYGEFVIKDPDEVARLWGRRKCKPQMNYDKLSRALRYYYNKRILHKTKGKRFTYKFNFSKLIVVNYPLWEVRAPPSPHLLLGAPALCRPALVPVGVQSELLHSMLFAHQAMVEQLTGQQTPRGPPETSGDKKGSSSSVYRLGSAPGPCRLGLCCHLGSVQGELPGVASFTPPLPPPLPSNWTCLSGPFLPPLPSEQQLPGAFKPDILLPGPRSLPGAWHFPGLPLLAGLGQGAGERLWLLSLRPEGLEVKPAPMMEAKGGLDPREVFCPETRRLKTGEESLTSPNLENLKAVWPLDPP
Summary of the method: as §1

[13] = target: T8, ETS2 (Homo sapiens, UniProt P15036 1-469); settings: protein: recombinant; tags: N-terminal GST; dsDNA, one strand shown
T8 sequence: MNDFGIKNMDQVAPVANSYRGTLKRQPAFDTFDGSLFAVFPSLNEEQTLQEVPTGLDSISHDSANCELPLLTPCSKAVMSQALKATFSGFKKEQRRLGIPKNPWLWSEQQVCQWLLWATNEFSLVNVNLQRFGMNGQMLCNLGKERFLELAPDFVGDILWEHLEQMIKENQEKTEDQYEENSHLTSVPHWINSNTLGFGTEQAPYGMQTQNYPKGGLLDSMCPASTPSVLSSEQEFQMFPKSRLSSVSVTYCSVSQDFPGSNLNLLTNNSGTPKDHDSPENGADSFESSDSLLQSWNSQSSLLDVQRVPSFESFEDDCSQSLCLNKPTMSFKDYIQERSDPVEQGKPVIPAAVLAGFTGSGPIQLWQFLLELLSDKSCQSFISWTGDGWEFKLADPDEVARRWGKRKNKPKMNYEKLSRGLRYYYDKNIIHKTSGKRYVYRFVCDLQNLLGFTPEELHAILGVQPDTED
Summary of the method: as §1

[14] = target: T9, SPDEF (Homo sapiens, UniProt O95238 1-335); settings: protein: recombinant; tags: N-terminal GST; dsDNA, one strand shown
T9 sequence: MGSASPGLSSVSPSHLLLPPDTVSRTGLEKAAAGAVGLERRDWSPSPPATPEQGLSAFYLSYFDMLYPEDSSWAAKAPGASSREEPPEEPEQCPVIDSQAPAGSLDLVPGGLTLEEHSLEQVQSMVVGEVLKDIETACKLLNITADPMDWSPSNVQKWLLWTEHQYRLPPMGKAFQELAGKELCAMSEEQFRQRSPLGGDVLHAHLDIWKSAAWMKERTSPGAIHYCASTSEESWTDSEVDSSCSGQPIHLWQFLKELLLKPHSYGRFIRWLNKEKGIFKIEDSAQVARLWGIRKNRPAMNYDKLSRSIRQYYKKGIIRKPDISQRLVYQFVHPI
Summary of the method: as §1

[15] = target: T10, ETV7 (Homo sapiens, UniProt Q9Y603 1-341); settings: protein: recombinant; tags: N-terminal GST; dsDNA, one strand shown
T10 sequence: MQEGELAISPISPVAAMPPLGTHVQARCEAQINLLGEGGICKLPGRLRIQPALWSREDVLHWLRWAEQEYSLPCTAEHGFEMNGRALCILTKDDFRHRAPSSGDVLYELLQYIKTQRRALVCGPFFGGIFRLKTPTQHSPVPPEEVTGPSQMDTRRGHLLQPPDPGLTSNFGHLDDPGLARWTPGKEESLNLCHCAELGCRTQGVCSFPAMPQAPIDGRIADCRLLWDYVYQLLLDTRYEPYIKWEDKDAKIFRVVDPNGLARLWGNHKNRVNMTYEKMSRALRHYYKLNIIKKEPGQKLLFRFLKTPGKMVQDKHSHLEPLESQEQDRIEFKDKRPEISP
Summary of the method: as §1

[16] = target: T11, ELF5 (Homo sapiens, UniProt Q9UKW6-2 1-255); settings: protein: recombinant; tags: N-terminal GST; dsDNA, one strand shown
T11 sequence: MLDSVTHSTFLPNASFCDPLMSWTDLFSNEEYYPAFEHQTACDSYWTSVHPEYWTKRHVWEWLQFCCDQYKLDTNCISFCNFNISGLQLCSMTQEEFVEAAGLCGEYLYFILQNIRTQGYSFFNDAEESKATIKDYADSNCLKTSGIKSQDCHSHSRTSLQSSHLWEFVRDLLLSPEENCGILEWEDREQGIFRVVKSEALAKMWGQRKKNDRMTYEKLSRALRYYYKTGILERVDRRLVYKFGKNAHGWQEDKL
Summary of the method: as §1

[17] = target: T12, ETV3 (Homo sapiens, UniProt P41162-2 1-143); settings: protein: recombinant; tags: N-terminal GST; dsDNA, one strand shown
T12 sequence: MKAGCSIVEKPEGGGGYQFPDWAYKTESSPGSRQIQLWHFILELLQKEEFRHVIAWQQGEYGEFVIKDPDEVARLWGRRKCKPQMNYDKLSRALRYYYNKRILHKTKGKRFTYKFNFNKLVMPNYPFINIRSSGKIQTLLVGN
Summary of the method: as §1

[18] = target: ETV6 (Homo sapiens, UniProt P41212 1-452); settings: protein: recombinant; tags: N-terminal GST; dsDNA, one strand shown
Sequence of ETV6 (P41212 whole entry): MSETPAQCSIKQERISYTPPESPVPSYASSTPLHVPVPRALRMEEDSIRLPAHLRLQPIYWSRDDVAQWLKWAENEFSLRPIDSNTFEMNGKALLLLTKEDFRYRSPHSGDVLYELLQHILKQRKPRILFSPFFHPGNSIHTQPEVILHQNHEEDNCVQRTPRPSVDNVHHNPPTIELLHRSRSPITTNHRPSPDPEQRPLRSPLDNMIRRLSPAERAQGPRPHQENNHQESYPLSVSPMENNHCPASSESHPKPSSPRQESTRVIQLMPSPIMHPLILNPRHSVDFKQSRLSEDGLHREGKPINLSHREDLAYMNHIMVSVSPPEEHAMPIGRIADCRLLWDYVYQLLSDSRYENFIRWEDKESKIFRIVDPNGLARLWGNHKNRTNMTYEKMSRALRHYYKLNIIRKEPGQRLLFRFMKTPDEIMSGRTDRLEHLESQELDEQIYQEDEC
Summary of the method: as §1

## TGTTCT
[1]
  binding signal: 1.28 fold enrichment (6-mer frequency, TF over GST control)
[2]
  binding signal: 1.32 fold enrichment (6-mer frequency, TF over GST control)
[3]
  binding signal: 2.8 fold enrichment (6-mer frequency, TF over GST control)
[4]
  binding signal: 1.45 fold enrichment (6-mer frequency, TF over GST control)
[5]
  binding signal: 1.42 fold enrichment (6-mer frequency, TF over GST control)
[6]
  binding signal: 1.3 fold enrichment (6-mer frequency, TF over GST control)
[7]
  binding signal: 1.23 fold enrichment (6-mer frequency, TF over GST control)
[8]
  binding signal: 1.38 fold enrichment (6-mer frequency, TF over GST control)
[9]
  binding signal: 1.45 fold enrichment (6-mer frequency, TF over GST control)
[10]
  binding signal: 1.39 fold enrichment (6-mer frequency, TF over GST control)
[11]
  binding signal: 1.39 fold enrichment (6-mer frequency, TF over GST control)
[12]
  binding signal: 1.43 fold enrichment (6-mer frequency, TF over GST control)
[13]
  binding signal: 1.18 fold enrichment (6-mer frequency, TF over GST control)
[14]
  binding signal: 1.22 fold enrichment (6-mer frequency, TF over GST control)
[15]
  binding signal: 1.22 fold enrichment (6-mer frequency, TF over GST control)
[16]
  binding signal: 1.37 fold enrichment (6-mer frequency, TF over GST control)
[17]
  binding signal: 1.27 fold enrichment (6-mer frequency, TF over GST control)
[18]
  binding signal: 1.37 fold enrichment (6-mer frequency, TF over GST control)
